TGFb SMAD3 inh = blocks TGF-b signaling; HepG2 CAGA-GFP TGF-b/SMAD3 reporter, GFP fluorescence, 18 h; TGF-beta stimulated, 500 pg/mL final; AID 588855; Potency, µM (titrated, usually from 46.1 µM), most hits filed as inhibitors; hit rate 1.2% among 410,000; note: nearly all actives have a fitted effect of over 65% in size
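Inhibition of TGF-beta-driven CAGA-GFP reporter expression in HEPG2 cells is measured by cellular GFP fluorescence after 18 h stimulation with 500 pg/mL recombinant TGF-beta in 1% FBS medium at 37 degrees C.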
HepG2 tox-1 = kills HepG2 cells in TGF-b inhibitor counter-screen | HepG2 CAGA-GFP viability, ATP luminescence, 18 h | Potency, µM (top dose mostly 46.1 µM), actives largely listed as cytotoxic | hit rate 0.76% among 410,000 | AID 588856
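CellTiter-Glo luminescence gave cytotoxicity after 18 hours at 37 degrees C. The cells were HepG2 CAGA-GFP in 1% FBS DMEM, stimulated with 500 pg/mL TGF-beta after compound addition. %Activity was normalised to no-cell wells (complete cell-killing) and DMSO (no toxicity), and curves were fitted and classified.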
KB-V1 MDR tox = kills drug-selected multidrug resistant KB-V1 cells | KB-V1 MDR cells viability, CellTiter-Glo, 72 h | Potency, µM (highest dose often 46.1 µM), actives largely listed as cytotoxic | hit rate 3.4% among 400,000 | AID 1347076; note: nearly all actives have a fitted effect of over 60% in size
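Cytotoxicity toward P-gp-expressing KB-V1 cells was determined as loss of CellTiter-Glo luminescence after 72 h at 37 degrees C. Compounds were tested in quantitative HTS format across a concentration range, with curves fitted to normalized data.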
ATXN2 expr inh = reduces ATXN2 reporter expression in HEK-293 cells; HEK-293 ATXN2-luciferase reporter, luminescence, 24 h; AID 1745845; Potency, µM (series often up to 57 µM), usual class: inhibitors; hit rate 0.72% among 360,000; note: nearly all actives have a fitted effect of over 55% in size
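ATXN2-luciferase reporter cells (luciferase flanked by upstream and downstream ATXN2 gene portions) were treated 24 h at 37 °C with compounds at up to 57 uM. SteadyGlo luminescence gave expression; GF-AFC fluorescence gave viability.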
KB-3-1 cytotox = KB-3-1 parental cell cytotoxicity; hit rate 1.4% among 400,000; Potency, µM (series often up to 46.1 µM), actives largely listed as cytotoxic; KB-3-1 viability, CellTiter-Glo ATP luminescence, 72 h; note: nearly all actives have a fitted effect of over 60% in size
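Here the drug-naive KB-3-1 line serves as comparator for MDR sub-line selectivity; cells received compound titrations, 72 h at 37 °C, then CellTiter-Glo readout.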
ATXN viability = reduces viability in counter-screen for ATXN expression inhibitors. S2 cells (HEK-293 line with an ATXN2-luciferase reporter) viability, CellTiter-Fluor protease fluorescence, 24 h. Potency, µM (series often up to 56.7 µM), actives largely listed as cytotoxic. hit rate 0.49% among 400,000. AID 651635; note: nearly all actives have a fitted effect of over 40% in size
TGFb CAGA inh = confirmation of TGF-b signaling inhibitors in HepG2 reporter cells; shares compounds with TGFb SMAD3 inh; HepG2 CAGA-GFP TGF-b reporter, GFP fluorescence, 18 h; cells stimulated with TGF-beta, 500 pg/mL; Potency, µM (doses to about 46.1 µM), actives largely listed as inhibitors; hit rate 63% among 1,600; AID 720534; note: nearly all actives have a fitted effect of over 65% in size
HepG2 tox-2 = counter-screen for TGF-b inhibitors: cytotoxicity in HepG2 cells. shares compounds with TGFb SMAD3 inh. HepG2 CAGA-GFP viability, ATP luminescence, 18 h; cells stimulated with TGF-beta, 500 pg/mL. Potency, µM (doses to about 46.1 µM), actives largely listed as inhibitors. hit rate 27% among 1,600; note: nearly all actives have a fitted effect of over 70% in size
CCL64 TGFb inh = blocks TGF-b signaling in CCL64 reporter cells; hit rate 41% among 1,600; shares compounds with TGFb SMAD3 inh; AID 720536; Potency, µM (doses to about 46.1 µM), actives largely listed as inhibitors; CCL64 CAGA-GFP reporter, TGF-b stimulated, GFP fluorescence, 18 h; note: nearly all actives have a fitted effect of over 65% in size
COP TGFb inh = blocks TGF-b signaling in HepG2 COP reporter | hit rate 3% among 1,600 | Potency, µM (doses to about 46.1 µM), most hits filed as inhibitors | shares compounds with TGFb SMAD3 inh | HepG2 COP-GFP TGF-b reporter, GFP fluorescence, 18 h; cells stimulated by added recombinant TGF-beta | AID 720537; note: nearly all actives have a fitted effect of over 70% in size
Numbers stand for hits; 0 = inactive; ? = inconclusive; - = no result given. This is a sample that favours compounds with a hit; in the whole collection about 5.9% have one here. Calls come from the whole dose curve; as a rule, active = well fitted curve in the direction sought with a large enough effect; inconclusive = small, poorly fitted or top-dose-only effect, or another doubt; inactive = no such curve, though single readings can be large; an effect the other way counts as inactive or inconclusive.

SMILES	TGFb SMAD3 inh	HepG2 tox-1	KB-V1 MDR tox	ATXN2 expr inh	KB-3-1 cytotox	ATXN viability	TGFb CAGA inh	HepG2 tox-2	CCL64 TGFb inh	COP TGFb inh
O=C(Nc1ccc2oc(-c3ccncc3)nc2c1)c1ccc([N+](=O)[O-])o1	5.6µM	0	0	0	?	?	6.5µM	?	?	0
O=C(Nc1cccc(-c2csc(Nc3ccc(Cl)cc3)n2)c1)c1cc([N+](=O)[O-])cc(C(F)(F)F)c1	20µM	0	0	0	?	-	8.2µM	?	5.8µM	0
COC(=O)c1cc(CNC(=O)c2ccncc2)cc(NC(=O)c2ccccc2Cl)c1	-	-	-	-	-	0	-	-	-	-
Cc1cc(NC(=O)c2ccc([N+](=O)[O-])o2)ccc1NC(=O)c1ccco1	7.1µM	0	?	0	5.2µM	?	4.1µM	21µM	?	0
Cc1cccc(NC(=O)CSc2n[nH]c(-c3ccncc3)n2)c1	3.5µM	0	0	0	0	0	5.2µM	0	10µM	0
C=C(C)c1cccc(C(C)(C)NC(=O)Nc2nnc(C(C)C)s2)c1	8.9µM	0	?	-	0	?	?	0	0	0
OCCCCCN=c1cc(-c2ccccc2)oc2ccc(Cl)cc12	?	0	?	?	?	?	-	-	-	-
CC(=O)CCSc1ncnc2sc(-c3ccccc3)cc12	?	0	0	0	0	0	-	-	-	-
CCOc1ccc(NC(=O)CN(C)C(=O)c2ccc3[nH]c4c(c3c2)CC(C)CC4)cc1OCC (stereo not drawn)	0	0	0	0	0	0	-	-	-	-
O=C(Nc1ccc(N2CCOCC2)c(Cl)c1)c1ccc([N+](=O)[O-])o1	8.9µM	13µM	0	-	0	?	15µM	21µM	13µM	?
Cc1nnc(SC(=O)N2c3ccccc3Sc3ccccc32)s1	7.1µM	0	?	25µM	0	-	12µM	15µM	3.3µM	?
Cc1ccc(Nc2nc(-c3ccncc3)nc3ccccc23)cc1	0	0	0	?	0	0	0	?	0	0
CN(CCOc1ccccc1)C(=O)C1CCN(C(=O)c2ccc(F)cc2)CC1	?	0	-	0	-	0	0	0	0	0
CC(=O)c1ccc(Nc2nc(-c3ccccc3)nc3ccccc23)cc1	0	0	0	0	0	?	0	0	0	0
COCCNC(=O)c1cnn2c1NC(c1ccco1)CC2C(F)(F)F (stereo not drawn)	0	0	0	0	0	0	-	-	-	-
CCCCOc1ccc(CSCCNC(=S)Nc2ccccc2)cc1	7.9µM	0	?	0	?	?	?	0	0	0
CCCCC(=O)NC(=S)Nc1ccccc1N1CCCCC1	?	0	0	0	0	0	-	-	-	-
CN(C)c1ncnc2c1nnn2C1OC(CO)C(O)C1O (stereo not drawn)	0.56µM	0	1.6µM	-	0	?	2.1µM	?	?	0
Cc1ccc(CCNC(=O)Cn2ncc3c(=O)oc4ccccc4c32)cc1	0	0	?	0	0	0	-	-	-	-
OCC[n+]1ccc(/C=C/c2c[nH]c3ccccc23)cc1	0	0	0	0	?	0	-	-	-	-
COc1cccc(C2c3cc4c(cc3OC(N3CCOCC3)C2C)OCO4)c1O (stereo not drawn)	?	0	?	0	?	?	-	-	-	-
COc1ccc(/C=C/C(=O)c2ccc(NC3=NCCCS3)cc2)cc1OC	12.6µM	0	?	0	0	0	9.2µM	16.4µM	25.9µM	0
CC(C)(C)c1ccc(C(=O)CC(=O)c2cc(Cl)ccc2O)cc1	5.6µM	0	2.6µM	0	5.8µM	0	?	?	9.2µM	0
Cc1cccc(CN2C(=O)NC(c3ccccc3)(c3ccccc3)C2=O)c1	22µM	0	0	?	0	0	?	?	?	0
Cn1c(=O)c(-c2c(Cl)cccc2Cl)cc2cnc(Nc3cccc(C(=O)O)c3)nc21	-	-	-	0	-	-	-	-	-	-
SMILES	TGFb SMAD3 inh	HepG2 tox-1	KB-V1 MDR tox	ATXN2 expr inh	KB-3-1 cytotox	ATXN viability	TGFb CAGA inh	HepG2 tox-2	CCL64 TGFb inh	COP TGFb inh
CC1CCN(C(=O)COC(=O)c2cc([N+](=O)[O-])ccc2N2CCOCC2)CC1	0	0	?	0	0	0	-	-	-	-
COc1cc(C(=O)Oc2ccccc2/C=N/NC(=O)c2ccc(C)cc2)cc(OC)c1OC	13µM	0	0	0	8.2µM	?	?	?	0	0
NC(=O)c1cccc(-c2ccnc3c2CC(C(=O)Nc2cccc(C(F)(F)F)c2)O3)c1 (stereo not drawn)	13µM	0	23µM	?	?	0	21µM	0	0	0
O=[N+]([O-])c1cccc(NC(=S)Nc2nc(-c3ccccc3Cl)cs2)c1	3.5µM	0	0	0	?	?	3.7µM	6.5µM	6.5µM	0
COc1ccc(C[C@H](N)C(=O)N[C@H]2[C@@H](O)[C@H](n3cnc4c(N(C)C)ncnc43)O[C@@H]2CO)cc1	3.2µM	0	0	0.4µM	0.41µM	0.71µM	5.2µM	2.1µM	2.9µM	?
CN1CCN(c2ccc(NC(=O)c3ccc([N+](=O)[O-])o3)cc2Cl)CC1	10µM	0	?	0	?	20µM	8.2µM	16µM	23µM	0
O=C(NC1CCCCC1)c1ccccc1NC(=O)C1CC(=O)N(c2ccccc2)C1 (stereo not drawn)	0	0	0	0	0	0	-	-	-	-
CCC(C)(C)NC(=O)C(c1ccc(C)cc1)N(Cc1cccnc1)C(=O)c1csnn1 (stereo not drawn)	0	0	0	0	0	0	-	-	-	-
O[C@@H]1[C@@H](O)C=C2CCN3Cc4cc5c(cc4[C@H]1C23)OCO5 (stereo partly drawn)	3.55µM	0	5.17µM	3.55µM	8.2µM	?	0.92µM	?	1.3µM	0
